We go through 39 compounds from PubChem BioAssay AID1491 (National Center for Advancing Translational Sciences (NCATS), 2009).

Values joined by “and” are separate entries in the source; they are usually repeats but may differ in a detail not shown here. Identical values can stand only once. Records with an inconclusive call do not appear. Where a call stands in place of a potency, no number is given. Active and inactive are the calls of the source. The call rests on the fitted dose curve; in most records, active means well fitted inhibition curve with a large enough effect in the main read-out, with a control signal flat; inconclusive means small, poorly fitted or top-dose-only effect, or a change in a side signal; inactive means flat fitted curve, though single readings scatter.
Potency means the concentration at half of the fitted maximal effect.

Chain of Neuropeptide S receptor (Homo sapiens) (Q6W5P4 whole entry, looked up): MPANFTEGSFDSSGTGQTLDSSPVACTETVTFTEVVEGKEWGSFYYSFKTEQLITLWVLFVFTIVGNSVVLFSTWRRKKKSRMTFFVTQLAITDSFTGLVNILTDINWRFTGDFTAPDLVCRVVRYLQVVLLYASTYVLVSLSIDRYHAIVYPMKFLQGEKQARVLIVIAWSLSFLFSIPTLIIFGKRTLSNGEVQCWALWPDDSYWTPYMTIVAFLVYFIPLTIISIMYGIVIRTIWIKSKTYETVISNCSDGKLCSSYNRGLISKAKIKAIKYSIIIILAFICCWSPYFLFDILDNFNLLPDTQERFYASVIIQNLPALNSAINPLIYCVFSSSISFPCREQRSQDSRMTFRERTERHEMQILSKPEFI

This assay concerns the target Neuropeptide S receptor (Homo sapiens) (UniProt Q6W5P4). Briefly: Confirmation Concentration-Response Assay for Antagonists of the Neuropeptide S Receptor: cAMP Signal Transduction. The following applies: CHO-NPSR cells, cAMP TR-FRET, antagonist mode; series mostly up to 22.3 µM. In short, it runs like this:
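LANCE TR-FRET cAMP read-out: 665/620 nm emission ratio, with the 620 nm donor channel also reported, after 2 h RT detection. Stably transfected CHO-NPSR cells got compound titrations and 100 nM NPS in stimulation reagent for 60 min at 37C. IC50 came from Hill fits.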
(In general: Time-resolved FRET reads energy transfer from a long-lived donor to a nearby acceptor.)
Turning to `CCOC(=O)c1cnc(Nc2nc3ccccc3o2)nc1CSC(=S)N(CC)CC`, the Potency entry was “inactive”.
Take `CN(C)C(=O)Oc1cccc([N+](C)(C)C)c1`: the Potency result was “inactive”.
Turning to `COc1ccc(-c2cc(N)n(S(=O)(=O)c3c(F)c(F)c(F)c(F)c3F)n2)cc1OC`, the Potency is 7.08 µM (active).
`Cc1nn(C)cc1/C=N/NC(=S)Nc1ccccc1`: the Potency result was “inactive”.
The result for `O=C(CSc1cccc[n+]1[O-])Nc1ccccc1Oc1ccccc1` reads “inactive”; that for `COc1ccc(/C=N/n2cncn2)cc1Cn1cc([N+](=O)[O-])cn1`, “inactive”.
Take `CCC(Sc1ccc2nnc(-c3cccnc3)n2n1)C(=O)O` (centres undefined): the Potency entry was “inactive”.
Regarding `N=c1c2c(ncn1-c1ccccc1)Oc1ccc3ccccc3c1C2c1ccc2c(c1)OCCO2` (centres undefined), the Potency is 1.41 µM (active).
In the case of `Cc1nn(C(=O)c2cccs2)c(N)c1-c1ccccc1`, the Potency entry was “inactive”.
With `COc1ccccc1C1c2c(ncn(-c3ccccc3)c2=N)Oc2ccc3ccccc3c21` (centres undefined) the figure was 17.8 µM (active); with `C(=N\Nc1nc(-c2ccccn2)nc2ccccc12)/c1ccccc1`, “inactive”; with `COc1cccc(C2c3c(ncn(-c4ccccc4)c3=N)Oc3ccc4ccccc4c32)c1` (centres undefined), 2 µM (active) and 1.58 µM (active).
As for `COc1ccc(CCNC(=O)CC(c2ccccc2)c2cccc(C)c2O)cc1OC` (centres undefined), the Potency entry was “inactive”.
With `Cn1c(COc2ccccc2)nnc1SCc1cc(=O)[nH]c2ccccc12` the entry was “inactive”; with `Cc1nnc(NC(=O)c2cccc(S(=O)(=O)N3CCc4ccccc43)c2)s1`, “inactive”; with `O=C(N/N=C/c1ccc([N+](=O)[O-])o1)c1ccc(O)cc1`, “inactive”.
The result for `COc1cccc(C2c3c(ncn(-c4ccccc4)c3=N)Oc3ccc4ccccc4c32)c1OC` (centres undefined) reads 4.47 µM (active); that for `CC(=O)c1c(C(C)=O)c(C)n(NC(=O)c2cccnc2)c1C`, “inactive”.
Regarding `Cc1nc(NC(=S)Nc2ccccc2)sc1C`, the Potency entry is “inactive”.
In the case of `COC(=O)/C(=C1/Oc2cc(C)oc(=O)c2S1)C(F)(F)F`, the Potency entry was “inactive”.
With `O=C(NCCCN1CCOCC1)c1cc2c(=O)[nH]c3ccccc3c2s1` the entry was “inactive”; with `COc1cccc(N2CCN(c3ncnc4c3[nH]c3ccc(F)cc34)CC2C)c1` (centres undefined), 5.62 µM (active); with `NC(=O)c1ccsc1NC(=O)c1ccc(S(=O)(=O)N2CCCC2)cc1`, “inactive”.
With `CCO[C@@H]1OC(C(=O)NCc2nc3ccccc3[nH]2)=C[C@H](c2ccc(C(F)(F)F)cc2)[C@H]1CCCO` the entry was “inactive”; with `N=c1c2c(ncn1-c1ccccc1)Oc1ccc3ccccc3c1C2c1ccc2c(c1)OCO2` (centres undefined), 2.51 µM (active); with `C=CCn1c(SCCN2C(=O)c3ccccc3C2=O)nc2scc(-c3ccccc3)c2c1=O`, “inactive”.
Take `O=C(Cc1ccccc1)Nc1ncnc2c1C(c1ccccc1)c1c(ccc3ccccc13)O2` (centres undefined): the Potency is 1.58 µM (active).
Take `COc1cccc(C2c3c(ncn(CCCN4CCOCC4)c3=N)Oc3ccc4ccccc4c32)c1` (centres undefined): the Potency is 14.1 µM (active).
`Cc1ccc(NC(=S)NNC(C)(C)C)cc1`: the Potency result is “inactive”.
For `CC1(C)O[C@@H]2C[C@H]3[C@@H]4C[C@H](F)C5=CC(=O)CC[C@]5(C)[C@H]4[C@@H](O)C[C@]3(C)[C@]2(C(=O)CO)O1`, the Potency entry is “inactive”.
Take `O=C1Nc2ccc(S(=O)(=O)N3CCCC3C(=O)O)c3cccc1c23` (centres undefined): the Potency result is “inactive”.
Take `N[C@@H](Cc1cc(I)c(Oc2ccc(O)c(I)c2)c(I)c1)C(=O)O`: the Potency entry is “inactive”.
With `CCCCNS(=O)(=O)c1ccc2nc(-c3cccnc3)cc(C(=O)NC(C)CC)c2c1` (centres undefined) the entry was “inactive”; with `CN(C)c1ccc(N=Cc2ccco2)cc1`, “inactive”.
Regarding `CCOc1ccc(C2c3c(ncn(-c4ccccc4)c3=N)Oc3ccc4ccccc4c32)cc1OCC` (centres undefined), the Potency was 2 µM (active).
With `CCc1ccc2oc(-c3cc(N)cc(C)c3O)nc2c1` the entry was “inactive”.
As for `O=C(Nc1ncnc2c1C(c1ccccc1)c1c(ccc3ccccc13)O2)c1ccccc1` (centres undefined), the Potency is 6.31 µM (active).
`CC(=O)c1sc(N/N=C\c2ccccc2O)nc1C`: the Potency is 7.08 µM (active).
Consider `CCC(C)n1c(=O)c(C(=O)Nc2ccccc2S(N)(=O)=O)c(O)c2ccccc21` (centres undefined), for which the Potency result is “inactive”.
